ALDH1A1 block: inhibitors of human aldehyde dehydrogenase 1A1; Potency, µM (titrated, usually from 75.3 µM), for the others: top-dose activity, negative = inhibition, usual class: inhibitors; actives 7.3% (n = 220,000); Purified ALDH1A1, NADH fluorescence, propionaldehyde substrate; P00352;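 note: potency is the fitted concentration of half-maximal effect; plate controls were no enzyme wells and a reference inhibitor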
PNC inhibitor: perinucleolar compartment assembly inhibition; activity change (PNC), negative = inhibition, % at 10 µM; PC3M PTB-GFP, PNC prevalence imaging, 16 h; hits give low values; AID 2417; actives 3.1% (n = 140,000);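 active = readout at or below -70, meaning at least 70% loss of cells showing the perinucleolar compartment, a nuclear body marking cancer cells; inconclusive = readout between -30 and a set limit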;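 note: plate controls were DMSO wells for no effect and camptothecin positive control wells for full effect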
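Read-out is percentage of cells bearing a perinucleolar compartment, from automated 20x imaging of fixed, Hoechst-stained PC3M PTB-GFP cells. Cells were seeded 4 h, then exposed 16 h to compound (23 nl of library stock) in duplicate plates.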
HPGD inh: inhibitors of human 15-hydroxyprostaglandin dehydrogenase (HPGD); Potency, µM, without a hit: at the top dose activity change, negative = inhibition, most hits filed as inhibitors; AID 894; actives 4.3% (n = 150,000); purified HPGD, NADH fluorescence kinetic, PGE2 substrate; note: potency is the fitted concentration of half-maximal effect
Target sequence (P15428 whole entry, looked up): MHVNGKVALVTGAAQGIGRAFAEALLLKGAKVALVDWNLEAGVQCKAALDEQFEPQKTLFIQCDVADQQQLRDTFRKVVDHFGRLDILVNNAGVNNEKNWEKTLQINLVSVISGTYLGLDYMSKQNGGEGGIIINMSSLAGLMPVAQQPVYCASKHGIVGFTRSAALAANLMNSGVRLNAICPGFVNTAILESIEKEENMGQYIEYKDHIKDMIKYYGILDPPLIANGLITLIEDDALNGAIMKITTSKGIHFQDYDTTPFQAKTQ
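20 nM HPGD preincubated 15 min at room temperature with compound in 50 mM Tris-HCl pH 8, 0.01% Tween 20. Started with 1 mM NAD+ and 30 uM prostaglandin E2; NADH fluorescence (360/450 nm) read 5 times over 30-s intervals, last minus first.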
An asterisk follows results filed as active; [ ] = another dose, or the depositor's remark. A selection: hits, their analogues and other compounds. The true share with any hit is near 11%. Unless noted, calls come from the whole dose curve; as a rule, active = well fitted inhibition curve with a large enough effect (not every such curve was filed as active); inconclusive = small, poorly fitted or top-dose-only effect, or another doubt; inactive = no such curve, though single readings can be large or run the other way. Unless noted, % is set by controls: 0 for no effect and ±100 for the full control effect.

How did O=C(N/N=C/c1ccccn1)c1sc2ccccc2c1Cl do in these assays?
ALDH1A1 block: 11µM*

Results for O=C1c2ccccc2C(=O)C1Cc1cccc2ccccc12 ?
ALDH1A1 block: inconclusive; PNC inhibitor: inconclusive; HPGD inh: 14µM*

How did O=C(NCCCN1CCCCCC1)C(c1ccccc1)C1CCCCC1 (centres undefined) do in these assays?
ALDH1A1 block: -7%

How did Cc1ccc(C(=O)Nc2ccc(Cc3ccncc3)cc2)cc1[N+](=O)[O-] do in these assays?
ALDH1A1 block: 5%; PNC inhibitor: 13; HPGD inh: 1%

How did CC1CCN(c2c(NCc3ccc(C(=O)NCCc4ccc(Cl)cc4)cc3)c(=O)c2=O)CC1 do in these assays?
ALDH1A1 block: 6%; PNC inhibitor: 2; HPGD inh: inconclusive

How did O=C(O)CCCC(=O)Nc1ccc(Br)cc1 do in these assays?
ALDH1A1 block: 15%; PNC inhibitor: -100*; HPGD inh: -4%

How did CC1CN(c2ccccc2)NC1=O (centres undefined) do in these assays?
ALDH1A1 block: 2%

What do the screens show for `CCOC(=O)N1CCN(C(=O)c2ccc(NC(=O)c3ccc(C)cc3)cc2)CC1`?
ALDH1A1 block: -2%; PNC inhibitor: -26; HPGD inh: -7%

How did CC(C)Oc1cccc(C(=O)NC(=S)Nc2ccccc2)c1 do in these assays?
ALDH1A1 block: 10µM*; PNC inhibitor: -101*; HPGD inh: -20%

What do the screens show for `COc1cc(CC(=O)Nc2ccccc2N2CCOCC2)cc(OC)c1OC`?
ALDH1A1 block: -9%

How did Cc1ccc2cc(C(c3nnnn3C(C)(C)C)N3CCCC3)c(=O)[nH]c2c1C (centres undefined) do in these assays?
ALDH1A1 block: inconclusive; PNC inhibitor: 21; HPGD inh: -21%

How did COc1ccc(/C=C(/NC(=O)c2ccccc2Cl)C(=O)NCCCC(=O)O)cc1 do in these assays?
ALDH1A1 block: -1%

Results for COC(=O)c1ccc(C)c(NC(=O)c2c(-c3ccccc3)noc2C)c1 ?
ALDH1A1 block: -7%; PNC inhibitor: 16; HPGD inh: -10%

How did COc1ccc(C(=O)COC(=O)CNC(=O)C2CCCCC2)c(OC)c1 do in these assays?
ALDH1A1 block: inconclusive; PNC inhibitor: -16; HPGD inh: 25µM*

How did CCc1cccc(NC(=O)Cc2ccc(OC)c(OC)c2)c1 do in these assays?
ALDH1A1 block: 9%; PNC inhibitor: -18; HPGD inh: -8%

Results for CCC(=O)N1N=C(c2ccc(NS(C)(=O)=O)cc2)CC1c1ccc(N(C)C)cc1 (centres undefined) ?
ALDH1A1 block: -10%

How did c1ccc(C(c2ccccc2)N2CCN(c3nc4ccccc4n4cnnc34)CC2)cc1 do in these assays?
ALDH1A1 block: 14µM*; PNC inhibitor: -17

Results for COc1ccc(CCNC(=O)C2CCN(S(=O)(=O)N3CC(C)CC(C)C3)CC2)cc1OC (centres undefined) ?
ALDH1A1 block: -9%; PNC inhibitor: 14; HPGD inh: -3%

How did Fc1ccc(CSc2nc3ncc(Br)cc3[nH]2)cc1 do in these assays?
ALDH1A1 block: 7%; PNC inhibitor: 12; HPGD inh: 0.63µM*

How did COc1ccc(CC(=O)Nc2ccc(OC)nc2)cc1 do in these assays?
ALDH1A1 block: 13%

How did S=c1[nH]nc(CN2CCCC2)n1Cc1ccccc1 do in these assays?
ALDH1A1 block: 10%

What do the screens show for `CCCC(C)C(=O)OCC(=O)NCc1ccc(OC)c(OC)c1` (centres undefined)?
ALDH1A1 block: 0%

How did C=CC1=C2C=C(C3CC3)N(Cc3ccco3)C=C2C(=O)C(C)(OC(=O)c2ccco2)C1=O (centres undefined) do in these assays?
ALDH1A1 block: 0%[13.5 µM]; HPGD inh: -2%

How did Cc1c(C(=O)N2CCN(c3ccc(F)cc3)CC2)sc2nc(-c3ccccc3)cn12 do in these assays?
ALDH1A1 block: 5%; PNC inhibitor: -8; HPGD inh: -20%

Results for CCCCCCCCCCCCCCCCOCC(CO)OC(C)=O (centres undefined) ?
ALDH1A1 block: -1%; HPGD inh: -7%

How did O=C(Nc1ccc2c(c1)OCO2)c1ccccc1SCC(=O)N1CCCC1 do in these assays?
ALDH1A1 block: 1.3µM*; PNC inhibitor: 17; HPGD inh: 28µM*

What do the screens show for `CCCCCCCCCCOC(=O)c1csc2nnsc12`?
ALDH1A1 block: 4%; PNC inhibitor: -100*; HPGD inh: -18%

Results for S=c1[nH]ccn1-c1cccc(Cl)c1 ?
ALDH1A1 block: -9%; PNC inhibitor: -9; HPGD inh: -26%
